An excerpt weighted towards active compounds, which were near 1.8% of everything screened.
GLP-1R agonist = activates the human GLP-1 receptor; HEK293 GLP-1R CRE-luciferase, luminescence, 4-6 h; cells express a hypersensitive GLP-1R form; Potency, µM (top dose mostly 45.6 µM), for inactives: top-dose activation, actives largely listed as activators; AID 624172; 380,000 compounds, 0.007% hits; also: % of control where 0% means no effect
Pin1 inhibitor = human Pin1 inhibition; AID 504891; Q13526; Potency, µM (top dose mostly 115 µM), inactives show at the highest dose activity, negative = inhibition, actives largely listed as inhibitors; 390,000 compounds, 0.009% hits; Pin1 FP peptide displacement, HiFluor488, 10 min; active = well fitted inhibition curve with a large enough effect in the polarisation, with a control signal flat, not every such curve was filed as active; inconclusive = small, poorly fitted or top-dose-only effect, or effect the other way, or a change in a side signal; inactive = no such curve, though single readings can be large or run the other way; the % refers to the polarisation; also: % is scaled to controls: 0 for no effect and ±100 for the full control effect
Target sequence (Q13526 whole entry, looked up): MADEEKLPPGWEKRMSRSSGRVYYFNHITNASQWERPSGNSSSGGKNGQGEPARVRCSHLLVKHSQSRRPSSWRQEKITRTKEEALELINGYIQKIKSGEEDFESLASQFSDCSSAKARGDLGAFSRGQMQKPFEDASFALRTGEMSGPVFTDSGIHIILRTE
HEK293 tox = cytotoxicity counter-screen for GLP-1 receptor inverse agonists; HEK293 cAMP-luciferase reporter cells, luminescence, 24 h; Potency, µM (highest dose often 38.3 µM), without a hit: at the top dose activity change, negative = inhibition, usual class: inhibitors; 410,000 compounds, 0.13% hits;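 also: loss of luciferase light is scored as toxicity; % is scaled to controls: 0 for no effect and ±100 for the full control effect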
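MLSMR compounds, 24 hr on cells at 37 deg C/5% CO2; luminescence after luciferase reagent (12 min RT). Inhibition counted as the undesired cytotoxic outcome.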
Tb PGK inh = inhibitors of T. brucei phosphoglycerate kinase; AID 602233; P07378; PGK/GAPDH coupled, Kinase-Glo luminescence, 60 min; 380,000 compounds, 0.043% hits; Potency, µM (highest dose often 57.5 µM), without a hit: at the highest dose activity change, negative = inhibition, most hits filed as inhibitors; also: % is scaled to controls: 0 for no effect and ±100 for the full control effect; nearly all actives have a fitted effect of over 60% in size
Target sequence (P07378 whole entry, looked up): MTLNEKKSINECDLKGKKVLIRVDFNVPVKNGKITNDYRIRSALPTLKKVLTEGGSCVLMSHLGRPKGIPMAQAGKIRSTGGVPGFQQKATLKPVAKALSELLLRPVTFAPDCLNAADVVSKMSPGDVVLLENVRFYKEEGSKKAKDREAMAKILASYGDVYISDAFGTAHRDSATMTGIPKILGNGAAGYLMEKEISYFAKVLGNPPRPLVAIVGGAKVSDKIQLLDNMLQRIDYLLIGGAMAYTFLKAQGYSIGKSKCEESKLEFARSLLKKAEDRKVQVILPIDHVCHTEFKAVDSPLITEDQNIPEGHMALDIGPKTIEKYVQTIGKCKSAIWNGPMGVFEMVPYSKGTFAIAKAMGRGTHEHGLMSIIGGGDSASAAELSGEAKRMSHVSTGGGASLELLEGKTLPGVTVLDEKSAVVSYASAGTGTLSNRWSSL
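Luminescent ATP detection (Kinase-Glo Plus) follows a 60-minute room-temperature incubation, with wells lacking PGK as controls. Buffer: 100 mM TEA (pH 7.6), 5 mM MgCl2, 0.01% Tween-20. Coupling enzyme GAPDH (100 nM final) supplies unstable 1,3-BPG in-well.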
Tb PFK block = T. brucei PFK enzyme inhibition; 330,000 compounds, 0.17% hits; O15648; T. brucei PFK, ADP-Glo luminescence; AID 485367; Potency, µM (titrated, usually from 57.5 µM), without a hit: at the highest dose activity, negative = inhibition, hits mostly inhibitors;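 also: 0% = uninhibited 1x PFK enzyme wells and -100% = no-enzyme wells; nearly all actives have a fitted effect of over 60% in size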
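ADP-Glo luminescence quantified ADP after 45 min at room temperature, with 1.25 nM T. brucei PFK, 0.1 mM ATP and 0.5 mM fructose-6-phosphate in pH 8.0 TEA buffer. qHTS titrations up to 57 µM; curves classified by quality.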
GLP1R inv ag = acts as inverse agonist at human GLP-1 receptor; HEK293 GLP-1R CRE-luciferase, luminescence, 24 h; GLP-1R form is constitutively active; Potency, µM (series often up to 38.3 µM), for the others: top-dose activity change, negative = inhibition, usual class: inhibitors; 410,000 compounds, 1.6% hits; AID 624417; also: % is scaled to controls: 0 for no effect and ±100 for the full control effect; nearly all actives have a fitted effect of over 55% in size
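Cells are plated, allowed 12 hours at 37 deg C, then treated with compounds for 24 hr before luciferase detection reagent is added and luminescence is read after 12 min at room temperature. The HEK293 line carries constitutively active GLP-1R with a cAMP-responsive reporter.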
Starred values were filed as active, the others as inactive; i = inactive; ? = inconclusive; nt = no result shown; [ ] = another dose, or the depositor's remark. Unless noted, calls follow the shape of the dose curve; as a rule, active = well fitted curve in the direction sought with a large enough effect; inconclusive = small, poorly fitted or top-dose-only effect, or another doubt; inactive = no such curve, though single readings can be large; an effect the other way counts as inactive or inconclusive. Potency is read from the fitted curve at half-maximal effect.

SMILES	GLP-1R agonist	Pin1 inhibitor	HEK293 tox	Tb PGK inh	Tb PFK block	GLP1R inv ag
COc1cccc(C2c3[nH]c4ccccc4c3C[C@H]3C(=O)N(C4CCN(Cc5ccccc5)CC4)CC(=O)N23)c1 (stereo not given in full)	-3.0%	18.6%	-16.5%	i	3.3%	2µM*
COc1ccc(NS(=O)(=O)c2ccc3c(c2)CCC(=O)N3)cc1	nt	-1.7%	nt	nt	nt	nt
N#Cc1nc(COc2ccccc2Cl)oc1NCCc1ccccc1	nt	59.9%	-4.7%	-3.1%	nt	?
Fc1cccc(-c2nc(-c3ccncc3)no2)c1	nt	-0.6%	3.7%	1.2%	nt	10.2%
Cc1ccc(/C=N/NC(=O)c2ccc(N(C)S(=O)(=O)c3ccccc3)cc2)cc1	8.5%	-5.5%	-18.3%	4.2%	0.6%	10µM*
Cc1cc(OCC(=O)Nc2ccccc2N2CCCC2)ccc1C(C)C	24.7%	-2.2%	17.6%	5.8%	-1.6%	11.2µM*
CCOC(=O)c1nn(-c2cccc(OC)c2)c(-c2ccccc2)c1C(=O)c1ccccc1	6.8%	-5.7%	-2.5%	i	0.4%	5.62µM*
CCOCc1cc(CN2CCN(c3ccccc3OC)CC2)c(O)c2ncccc12	nt	-4.1%	-23.8%	nt	nt	5.01µM*
O=C(NCCNC(=O)c1cc(OCC(F)(F)F)ccc1OCC(F)(F)F)Nc1cccc(C(F)(F)F)c1	-2.6%	6.6%	?	-5.4%	-3.9%	-23.9%
CCN(c1ccccc1)S(=O)(=O)c1ccc(Cl)c(NC(=O)CN2CCN(C)CC2)c1	-7.7%	-3.0%	-6.1%	-8.3%	0.2%	?
O=C(CNc1cccc2ccccc12)N/N=C/c1ccc(OC(=O)/C=C/c2ccco2)cc1	0.1%	-3.0%	-18.6%	-0.2%	0.0%	8.91µM*
Cc1ccc2occ(CC(=O)Nc3ccc(Cl)c(C(F)(F)F)c3)c2c1	nt	14.2%	-29.1%	i	nt	?
Cc1ccc(C(C)NC(=O)c2c(-c3ccccc3)noc2C)cc1C (stereo not given)	1.3%	-1.1%	1.2%	-8.7%	1.6%	7.94µM*
Cc1ccc(NC(=O)N2CCc3c([nH]c4ccccc34)C2c2ccccc2F)c(Cl)c1 (stereo not given)	nt	24.2%	-12.2%	-10.9%	nt	10µM*
O=C(Nc1ccccc1)Nc1csc2ccccc12	-0.4%	10.8%	0.0%	-3.2%	2.3%	8.91µM*
O=C(CC(c1ccccc1)c1cc(Br)ccc1O)NCc1ccco1 (stereo not given)	-18.1%	4.3%	-9.9%	-0.3%	-4.3%	11.2µM*
CC(C)C[C@@H](NC(=O)[C@@H](COC(C)(C)C)NC(=O)[C@H](Cc1ccc(O)cc1)NC(=O)[C@@H](CO)NC(=O)[C@@H](Cc1c[nH]c2ccccc12)NC(=O)[C@@H](Cc1cnc[nH]1)NC(=O)[C@@H]1CCC(=O)N1)C(=O)N[C@H](CCCN=C(N)N)C(=O)N1CCC[C@H]1C(=O)NNC(N)=O	-1.3%	nt	nt	nt	nt	nt
CCc1ccc(CN2CCc3nc(N4CCN(CC)CC4)ncc3C2)cc1	nt	5.2%	-2.2%	10.9%	nt	5.01µM*
CC(C)(C)c1ccc(OCC(=O)NNC(=O)C2CCCO2)cc1 (stereo not given)	2.6%	-4.9%	0.1%	i	0.4%	-12.8%
Cc1occc1-c1nnc(SCC(=O)NC2CCCC2)n1-c1ccccc1	0.4%	-20.6%	-3.6%	-3.0%	0.3%	11.2µM*
CC1CCN(CCCCOc2ccc(C(C)(C)C)cc2)CC1	-4.5%	-8.5%	-24.0%	-3.3%	-1.6%	?
COc1ccc(NC(=O)CSc2nnc(-c3ccccc3Cl)n2Cc2ccco2)c(OC)c1	-2.7%	0.0%	-26.5%	-14.0%	3.7%	7.08µM*
COc1ccc(C(=O)NCC(c2ccc3c(c2)OCO3)N2CCN(c3ccccc3F)CC2)cc1 (stereo not given)	nt	-3.0%	0.5%	2.9%	nt	?
COc1ccccc1OCCn1cc(C(=O)c2ccco2)c2ccccc21	-6.2%	9.0%	-13.8%	-4.7%	0.7%	12.6µM*
CCN(CC)CCNC(=O)c1ccc(Cl)c(S(=O)(=O)N2CCCCCC2)c1	-4.1%	2.0%	-29.1%	-3.3%	3.1%	2.51µM*
SMILES	GLP-1R agonist	Pin1 inhibitor	HEK293 tox	Tb PGK inh	Tb PFK block	GLP1R inv ag
CCOc1ccc(C(=O)N2CCCC(c3nc(-c4ccc(C)o4)no3)C2)cc1 (stereo not given)	15.4%	1.6%	-6.3%	-3.0%	3.4%	11.2µM*
Oc1ccc(Cl)cc1-c1cc(-c2ccco2)[nH]n1	-28.3%	17.1%	?	-6.5%	0.8%	10µM*
O=C1CN(S(=O)(=O)c2c(F)cccc2F)CCN1S(=O)(=O)c1ccc2c(c1)OCCO2	nt	-3.3%	nt	nt	nt	nt
CC1=Nc2cc(C(=O)NC3CCCCC3)ccc2Sc2ccc(Cl)cc21	nt	39.3%	-20.1%	6.8%	nt	?
CC(C)(c1ccccc1)c1ccc(OCCN2CCOCC2)cc1	1.5%	5.6%	8.8%	nt	-8.1%	?
COCC(=O)OC1CCn2c1nc1c2C(=O)C(C)=C(NC(C)=O)C1=O (stereo not given)	-13.1%	?	11.2µM*	-28.1%	nt	10µM*
CC1(Cc2ccccc2Cl)C(=O)Nc2cc(-c3ccccc3Cl)ccc21 (stereo not given)	-1.7%	nt	-21.7%	nt	nt	?
Cc1cc(-c2ccccc2)nc(Oc2cccc(C(F)(F)F)c2)c1S(C)(=O)=O	7.2%	?	7.1%	-5.7%	2.0%	10µM*
Cc1ccc(S(=O)(=O)N(C)C)cc1NC(=S)NC(=O)C12CC3CC(CC(C3)C1)C2	-1.1%	0.0%	-0.4%	3.2%	-2.4%	?
CCCn1c2ccccc2c2cnn(CC(=O)Nc3ccccc3OC)c(=O)c21	nt	-0.6%	-0.5%	1.4%	nt	-18.6%
C/C(=N\NC(=O)c1cccc2ccccc12)c1ccccn1	2.2%	-6.7%	?	-7.6%	-5.6%	?
COC(=O)N/N=C/c1cc(Cl)c(OCc2ccccc2F)c(OC)c1	9.0%	-0.8%	-15.8%	-0.2%	3.4%	10µM*
COc1ccc(Nc2c3c(nc4ccc(NC(=O)/C=C/c5cc(OC)c(OC)c(OC)c5)cc24)CCCC3)cc1OC	nt	11.7%	?	-2.4%	nt	?
Cc1[nH]c2ccccc2c1CCN(Cc1cccnc1)C(=S)Nc1ccc(F)cc1	1.3%	3.5%	1.6%	-8.8%	0.0%	?
c1ccc(N=c2nc(-c3ccccc3)n(-c3ccccc3)s2)cc1	nt	7.3%	nt	nt	nt	nt
CCn1c2ccc(C)cc2c2nnc(SCCN3CCCCC3)nc21	19.4%	0.3%	-0.6%	i	-0.2%	?
O=S1(=O)N=C(Oc2ccc(-c3ccccc3)cc2)c2ccccc21	nt	3.4%	nt	nt	nt	nt
Cc1ccc(-n2ncc3c(NC4CCCCC4)ncnc32)cc1	nt	-1.1%	-20.6%	-8.5%	nt	10µM*

High-throughput results as filed in PubChem.
